Hit rate of the full screen: of about 5,500 compounds, about 2,000 (36%) were called active. Not shown: some 18% with an inconclusive outcome. Cut-off read from the data, not from the text of the source: active = normalized growth mostly below about 0.91 (no sharp cut-off); inconclusive = no clear call, values can overlap the other calls; inactive = mostly above about 0.92. The list shows a part of the results.
Assay: chemical genetic growth profiling, strain panel (AID 1159580);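 note: tested at 20 µM; growth read once vehicle control cultures reached saturation at 30 °C; 1 = growth at the plate median or of vehicle wells; lower values mean less growth of the strain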
Conditions: growth OD

Measured: normalized growth

Nc1nc(/C(=C/CC(=O)O)C(=O)N[C@@H]2C(=O)N3C(C(=O)O)=CCS[C@H]23)cs1
inactive: S. cerevisiae deletion strains, locus YJR075W, strain HOC1, active compounds read low 1.01 | S. cerevisiae deletion strains, locus YKL009W, strain mrt4, active compounds read low 0.986 | S. cerevisiae deletion strains, locus YKL068W, active compounds read low 0.997 | S. cerevisiae deletion strains, locus YKL085W, strain MDH1 (second series), active compounds read low 0.987 | S. cerevisiae deletion strains, locus YKL085W, strain MDH1, active compounds read low 0.987 | S. cerevisiae deletion strains, locus YKL160W, strain elf1, active compounds read low 0.993 | S. cerevisiae deletion strains, locus YKL190W, strain CNB1, active compounds read low 1.01 | S. cerevisiae deletion strains, locus YKR001C, strain vps1, active compounds read low 0.981 | S. cerevisiae deletion strains, locus YKR026C, strain gcn3, active compounds read low 1 | S. cerevisiae deletion strains, locus YKR091W, strain srl3, active compounds read low 1.01 | S. cerevisiae deletion strains, locus YLL001W, strain dnm1, active compounds read low 1.01 | S. cerevisiae deletion strains, locus YLL026W, active compounds read low 1.01 | S. cerevisiae deletion strains, locus YLL041C, strain sdh2, active compounds read low 1.01 | S. cerevisiae deletion strains, locus YLR027C, strain aat2, active compounds read low 1.01 | S. cerevisiae deletion strains, locus YLR039C, strain RIC1, active compounds read low 1.03 | S. cerevisiae deletion strains, locus YLR058C, strain SHM2, active compounds read low 0.996 | S. cerevisiae deletion strains, locus YLR102C, strain apc9, active compounds read low 0.996 | S. cerevisiae deletion strains, locus YLR113W, strain HOG1, active compounds read low 0.998 | S. cerevisiae deletion strains, locus YLR221C, strain rsa3, active compounds read low 1.01 | S. cerevisiae deletion strains, locus YLR258W, strain gsy2, active compounds read low 0.999 | S. cerevisiae deletion strains, locus YLR262C, strain YPT6 (second series), active compounds read low 1.03 | S. cerevisiae deletion strains, locus YLR262C, strain YPT6, active compounds read low 1.02 | S. cerevisiae deletion strains, locus YLR268W, strain sec22, active compounds read low 0.987 | S. cerevisiae deletion strains, locus YLR320W, strain mms22, active compounds read low 1.01 | S. cerevisiae deletion strains, locus YLR330W, strain CHS5, active compounds read low 0.99 | S. cerevisiae deletion strains, locus YLR342W, strain FKS1 (second series), active compounds read low 1 | S. cerevisiae deletion strains, locus YLR342W, strain FKS1, active compounds read low 1.01 | S. cerevisiae deletion strains, locus YLR357W, strain rsc2, active compounds read low 1.01 | S. cerevisiae deletion strains, locus YLR370C, strain arc18, active compounds read low 1 | S. cerevisiae deletion strains, locus YLR371W, strain rom2, active compounds read low 0.995 | S. cerevisiae deletion strains, locus YLR384C, strain iki3, active compounds read low 0.997 | S. cerevisiae deletion strains, locus YLR418C, strain cdc73, active compounds read low 1 | S. cerevisiae deletion strains, locus YML016C, strain PPZ1, active compounds read low 0.984 | S. cerevisiae deletion strains, locus YML032C, strain rad52, active compounds read low 0.997 | S. cerevisiae deletion strains, locus YML120C, strain ndi1, active compounds read low 1 | S. cerevisiae deletion strains, locus YML124C, strain tub3, active compounds read low 0.982 | S. cerevisiae deletion strains, locus YMR058W, strain fet3, active compounds read low 0.998 | S. cerevisiae deletion strains, locus YMR078C, strain ctf18, active compounds read low 0.991 | S. cerevisiae deletion strains, locus YMR125W, strain sto1, active compounds read low 1.01 | S. cerevisiae deletion strains, locus YMR129W, active compounds read low 1.01 | S. cerevisiae deletion strains, locus YMR205C, strain PFK2, active compounds read low 1.01 | S. cerevisiae deletion strains, locus YMR223W, strain ubp8, active compounds read low 1 | S. cerevisiae deletion strains, locus YMR231W, strain pep5, active compounds read low 1.01 | S. cerevisiae deletion strains, locus YMR263W, strain SAP30, active compounds read low 1.01 | S. cerevisiae deletion strains, locus YMR307W, strain GAS1, active compounds read low 0.996 | S. cerevisiae deletion strains, locus YNL067W, strain RPL9B, active compounds read low 1.03 | S. cerevisiae deletion strains, locus YNL071W, strain lat1, active compounds read low 1 | S. cerevisiae deletion strains, locus YNL128W, strain TEP1, active compounds read low 1.01 | S. cerevisiae deletion strains, locus YNL153C, strain GIM3, active compounds read low 0.995 | S. cerevisiae deletion strains, locus YNL183C, strain NPR1, active compounds read low 0.961 | S. cerevisiae deletion strains, locus YNL209W, strain ssb2, active compounds read low 0.994 | S. cerevisiae deletion strains, locus YNL233W, strain BNI4, active compounds read low 0.993 | S. cerevisiae deletion strains, locus YNL248C, strain rpa49, active compounds read low 1.01 | S. cerevisiae deletion strains, locus YNL250W, strain rad50, active compounds read low 0.987 | S. cerevisiae deletion strains, locus YNL271C, strain bni1, active compounds read low 0.987 | S. cerevisiae deletion strains, locus YNL298W, strain CLA4, active compounds read low 0.984 | S. cerevisiae deletion strains, locus YNL307C, strain MCK1, active compounds read low 0.998 | S. cerevisiae deletion strains, locus YNL322C, strain KRE1 (second series), active compounds read low 1.01 | S. cerevisiae deletion strains, locus YNL322C, strain KRE1, active compounds read low 0.994 | S. cerevisiae deletion strains, locus YNR049C, strain mso1, active compounds read low 1 | S. cerevisiae deletion strains, locus YNR052C, strain pop2, active compounds read low 0.983 | S. cerevisiae deletion strains, locus YOL006C, strain TOP1, active compounds read low 1.02 | S. cerevisiae deletion strains, locus YOL012C, strain htz1 2.11 | S. cerevisiae deletion strains, locus YOL147C, strain pex11, active compounds read low 0.997 | S. cerevisiae deletion strains, locus YOR001W, strain rrp6, active compounds read low 1.01 | S. cerevisiae deletion strains, locus YOR061W, strain CKA2, active compounds read low 0.984 | S. cerevisiae deletion strains, locus YOR069W, strain VPS5, active compounds read low 0.993 | S. cerevisiae deletion strains, locus YOR070C, strain gyp1, active compounds read low 1 | S. cerevisiae deletion strains, locus YOR080W, strain dia2, active compounds read low 1.01 | S. cerevisiae deletion strains, locus YOR083W, strain WHI5, active compounds read low 1.01 | S. cerevisiae deletion strains, locus YOR106W, strain vam3, active compounds read low 1.02 | S. cerevisiae deletion strains, locus YOR136W, strain idh2, active compounds read low 0.983 | S. cerevisiae deletion strains, locus YOR144C, strain elg1, active compounds read low 0.988 | S. cerevisiae deletion strains, locus YOR184W, strain ser1, active compounds read low 0.999 | S. cerevisiae deletion strains, locus YOR231W, strain MKK1, active compounds read low 0.986 | S. cerevisiae deletion strains, locus YOR265W, strain rbl2, active compounds read low 1.01 | S. cerevisiae deletion strains, locus YOR270C, strain vph1, active compounds read low 1.06 | S. cerevisiae deletion strains, locus YOR290C, strain snf2, active compounds read low 0.995 | S. cerevisiae deletion strains, locus YOR316C, strain cot1, active compounds read low 0.992 | S. cerevisiae deletion strains, locus YPL051W, strain arl3, active compounds read low 1 | S. cerevisiae deletion strains, locus YPL055C, strain LGE1, active compounds read low 1.01 | S. cerevisiae deletion strains, locus YPL078C, strain atp4, active compounds read low 1 | S. cerevisiae deletion strains, locus YPL106C, strain sse1, active compounds read low 1.01 | S. cerevisiae deletion strains, locus YPL240C, strain hsp82, active compounds read low 1.01 | S. cerevisiae deletion strains, locus YPL241C, strain CIN2, active compounds read low 0.993 | S. cerevisiae deletion strains, locus YPL256C, strain CLN2, active compounds read low 0.961 | S. cerevisiae deletion strains, locus YPR119W, strain clb2, active compounds read low 0.997 | S. cerevisiae deletion strains, locus YPR141C, strain kar3, active compounds read low 0.99 | S. cerevisiae deletion strains, locus YPR163C, strain tif3, active compounds read low 0.982 | S. cerevisiae deletion strains, locus YPR167C, strain met16, active compounds read low 0.991 | S. cerevisiae deletion strains, strain wtn01, active compounds read low 0.985 | S. cerevisiae strains, strain wild type, active compounds read low 1.01
